Our source for the growth values is PubChem BioAssay (NCI).

This is part of a sample that, as a whole, favours compounds with a hit. Of some 83,000 tested, about 20% had one in any assay.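 In brief: 96-well plates, 48 h treatment, single concentration, percent growth endpoint.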 Activity calls are given as the source filed them.

This experiment relates to A549/ATCC NSCLC. Kind of experiment: NCI-60 one-dose screen, 48 h (100 = growth as untreated, 0 = no growth, -100 = all killed). The conditions noted are these: 10 µM unless noted. The procedure: Growth inhibition of the A549/ATCC human Non-Small Cell Lung tumor cell line is measured as a screen for anti-cancer activity. Cells are grown in 96 well plates and exposed to the test compound for 48 hours. Compounds are tested at a single concentration, which is 10^-5 M for most compounds. The reported endpoint is percent growth (GI% or GIPRCNT), where numbers from 0 - 100% represent growth inhibition, and numbers from -100% - 0 represent cell death. For example, a value of 40 represents 60% growth inhibition. A value of 0 means no net growth occurred over the course of the experiment. A value of -40 indicates 40% of cells at the beginning of the experiment died by the end of the experiment. A value of -100 means all cells are dead at the end of the experiment.
NCI-60 Human Tumor Cell Lines Screen was performed using the standard one-dose NCI protocol, which is described in more detail at https://dtp.cancer.gov/discovery_development/nci-60/default.htm.
Compounds with GIPRCNT values below 10 were considered active. Activity score was based on GIPRCNT using the following formula: […]
Score is 0 for GIPRCNT values of 100 or above, 50 for GIPRCNT values of 0, and 100 for GIPRCNT values of -100.
Consider `CS(=O)c1nccc(-c2c(-c3ccc(F)c(OCc4ccc(F)cc4)c3)nc3sccn23)n1` (stereo not given), for which the growth was 102% (inactive).

Turning to `C=CCn1c(SCC(=O)Nc2cccc(C(=O)/C=C/c3ccc(OC)c(OC)c3)c2)nc2ccccc2c1=O`, the growth was 89.1% (inactive). Regarding `Oc1ccc(CSc2nnc(-c3ccccc3)o2)c2cccnc12`, the growth is 17.6% (inactive).

In the case of `CCNC(=O)Oc1ccc(/C(=C(/C)c2ccc(Cl)cc2)c2ccc(OCCN(C)C)cc2)cc1`, the growth is 71.6% (inactive). Under `c1cncc(-c2cn3nc(-c4c[nH]c5ccccc45)sc3n2)c1` stands 57.8% (inactive).

For the compound `NS(=O)(=O)c1ccc(Nc2nc(N/N=C/c3ccc(F)cc3)nc(Nc3ccccc3)n2)cc1`, the growth is 7.78% (active). Under `COc1ccc(OC)c(NC2=C(Cl)C(=O)C(C)=C(C)C2=O)c1` stands 101% (inactive); under `CC(C)N=C(N/C(N)=N/c1nc2ccccc2s1)NC(C)C`, 69.3% (inactive).

With `O=C(c1ccc(O)cc1)[C@@H]1[C@@H]2CCCN2[C@@]2(C(=O)N(C(=O)c3ccc(F)cc3)c3ccccc32)[C@H]1c1ccc(F)cc1`, the growth is 96.6% (inactive). In the case of `COc1ccc(Cn2cc3c(c2-c2cc(OC)c(OC)c(OC)c2)CCCc2cnoc2-3)cc1`, the growth is 33.6% (inactive). With `Nc1c(C(=O)c2ccccc2)sc2nc(-c3cnccn3)cc(-c3cccs3)c12` the figure was 102% (inactive); with `Cc1cc(O)c(=O)cc2c1C[C@H]1CC(C)(C)/C=C/C[C@]3(C)Oc4cc(=O)c(O)cc(C)c4C[C@H]3C[C@H](O)[C@@]1(C)O2`, -0.223% (active). With `COc1cc(-c2nc(SCc3ccc(C)cc3)[nH]c(=O)c2C#N)ccc1OCc1ccccc1` the figure was 102% (inactive); with `Cc1cc(NS(=O)(=O)c2ccc(-c3cnc(C4CC4)o3)cc2)ccc1I`, 48.1% (inactive). With `CC(c1ccccc1)N1C(=O)/C(=C/c2csc(C#N)n2)SC1=S` (stereo not given) the figure was 95.8% (inactive). With `COc1ccccc1/C=C/C(=O)c1nnn(-c2ccc(C(=O)O)cc2)c1C`, the growth was 90.3% (inactive). Regarding `COc1cc2c3c(n(CCCN4CCCC4)c(=O)c2cc1OC)-c1cc2c(cc1C3=O)OCO2`, the growth was -77.1% (active). With `CNC(=O)c1c(NC(=O)c2ccc(F)cc2F)sc2c1CCC(=O)C2`, the growth was 13.1% (inactive). With `Nc1cc(F)ccc1NC(=O)c1ccc(NC(=O)C/C=C/c2cccnc2)cn1` the figure was 31.5% (inactive). With `C=CCn1c(SCC(=O)Nc2cccc(C(=O)/C=C/c3cccc([N+](=O)[O-])c3)c2)nc2ccccc2c1=O` the figure was 94.1% (inactive). Under `Nc1nc(-c2cccc([N+](=O)[O-])c2)c(N=Nc2ccccc2Cl)s1` stands 51.8% (inactive). In the case of `CC(=O)NC(C)(C)C(=O)N[C@@H](C)C(=O)NC(C)(C)C(=O)N[C@@H](C)C(=O)NC(C)(C)C(=O)N[C@@H](C)C(=O)N[C@@H](CCC(N)=O)C(=O)NC(C)(C)C(=O)N[C@H](C(=O)NC(C)(C)C(=O)NCC(=O)N[C@@H](CC(C)C)C(=O)NC(C)(C)C(=O)N1CCC[C@H]1C(=O)N[C@H](C(=O)NC(C)(C)C(=O)NC(C)(C)C(=O)N[C@@H](CCC(N)=O)C(=O)N[C@@H](CCC(N)=O)C(=O)N[C@H](CO)CC1CCCCC1)C(C)C)C(C)C`, the growth is 48.1% [5 µM] (inactive). As to `COc1ccc(/C=C/C(=O)c2nnn(-c3ccc(C(=O)O)cc3)c2C)cc1OC`, the growth was 97.5% (inactive). On to `Cc1ccc(-c2cc(-c3ccc(N(C)C)cc3)n3c(n2)nc2ccccc23)cc1`, for which the growth is 56.5% (inactive). Under `O=S(=O)(Nc1ccc(C2CC2)cc1)c1ccc(-c2cnc(C3CC3)o2)cc1` stands 62.2% (inactive); under `Oc1ccccc1/C=N/Nc1nc(N/N=C/c2ccccc2O)nc(N2CCOCC2)n1`, 13% (inactive). `CCOC(=O)C1=C(C)N=C2Sc3ccccc3N2C1c1ccccc1` (stereo not given): the growth was 82.9% (inactive). Under `C/C(Cc1ccc(Cl)cc1)=C(/c1ccccc1)c1ccc(OCCN)cc1` stands 99.1% (inactive). `CCC(CC)n1c(=O)c(SC2=NC3C(NN2)N(CC)C(=O)N3CC)c(C(=O)O)c2ccccc21` (stereo not given): the growth was 36.5% (inactive). For the compound `CC(C)=CCc1c(O)c(CC=C(C)C)c2c(c1O)C(=O)C1=C[C@@H]3C[C@H]4C(C)(C)O[C@@](C/C=C(\C)C(=O)O)(C3=O)[C@@]14O2`, the growth was 4.97% (active).

`COC(=O)c1nc(-c2ccc(C)cc2)oc1S(=O)(=O)N1CCN(c2oc(-c3ccccc3)nc2C#N)CC1`: the growth was 102% (inactive). Regarding `Nc1nc(N)c2c(n1)NC(c1ccccc1)CC(c1ccc(Nc3nc(NCCO)nc(Nc4ccc(Cl)cc4)n3)cc1)=N2` (stereo not given), the growth is 75.7% (inactive). With `C=CCn1c(SCC(=O)Nc2cccc(C(=O)/C=C/c3ccc(C)cc3)c2)nc2ccccc2c1=O` the figure was 82.3% (inactive); with `COc1ccc2c(c1)c(-c1nnc(N)nc1-c1cn(C)c3ccccc13)cn2C`, 95.8% (inactive); with `CCc1ccc(NC(=O)N[C@@H](Cc2cc(F)cc(F)c2)C(=O)N[C@@H]2C(=O)N3CCC[C@H]3C(=O)N3CCO[C@H](C)[C@H]3C(=O)N[C@@H](CO)C(=O)N3C[C@H](C)C[C@H]3C(=O)O[C@H]2C)c(F)c1`, 26.9% (inactive). Take `Cc1ccc(-c2cc3nc(C(Cl)Cl)nc(-c4ccccc4)n3n2)cc1`: the growth was 77.5% (inactive). With `CCNCCCn1c2c(c3cc(OC)c(OC)cc3c1=O)C(=O)c1cc(OC)cnc1-2` the figure was 34.4% (inactive); with `Oc1ccc(CSc2nnc(-c3ccc(Cl)cc3)o2)c2cccnc12`, 19.6% (inactive).

Turning to `COc1cc2c3c(n(CCCNC4CCC4)c(=O)c2cc1OC)-c1cc2c(cc1C3=O)OCO2`, the growth was -50.6% (active). Under `CCN1C(=O)N(CC)C2SC(N/N=C/c3ccc(F)cc3)=NC21` (stereo not given) stands 26.4% (inactive).
